# Screens (PubChem)
# In the library only some 7% were active in any assay of this set; here they are far more common.
# NR3A LBD binder: modulators (binders) of human NR3A ligand-binding domain | NR3A LBD differential scanning fluorimetry, Tm shift; 0% = protein alone, 100% = glycine-bound protein | Tm shift relative to glycine control, % at 25 µM | 340,000 compounds, 2.5% hits | AID 1259313;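 active means melting temperature shift of at least 10% of the positive control shift, at one fixed dose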
# ADAM10 inh: inhibits human ADAM10; O14672; recombinant ADAM10, EDANS/DABCYL FRET peptide cleavage, 3 h; inhibition, % at 7 µM; 370,000 compounds, 0.62% hits; AID 720582;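 active means inhibition above a per-campaign cutoff equal to the mean of compounds falling between control-based bounds plus 3 SD, cut at about 20% in these data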;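 further: 0% = DMSO wells while the 100% control is not disclosed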
# proKLK7 act: activates the human kallikrein-7 zymogen | AID 652039 | purified proKLK7, EDANS-DABCYL substrate fluorescence; 100% is mature enzyme control, 0% vehicle | 370,000 compounds, 0.9% hits | P49862 | activation, % at 7 µM;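 active means activation above the mean of all tested compounds plus 3 SD, computed per campaign excluding outliers beyond control limits, cut at about 13% in these data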
# rCAG binder: molecules binding r(CAG) RNA repeats. r(CAG) RNA repeat, TO-PRO-1 dye displacement fluorescence. 370,000 compounds, 1.3% hits. inhibition, % at 3 µM;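 active means inhibition above the plate cutoff, the mean of all test compounds on that plate plus 3 SD, cut at about 35% in these data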;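 further: 0% = DMSO alone and 100% = 100 µM mitoxantrone as full dye displacement; higher means more dye released from RNA so lower well fluorescence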
# AHR act: activators of human aryl hydrocarbon receptor; P35869; AHR-responsive luciferase reporter cells, luminescence; activation, % at 5 µM; 320,000 compounds, 2.5% hits; in the data active means activation above about 47%;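 further: 0% = vehicle wells and 100% = reference agonist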
# ADAM17 inh: ADAM17 inhibition, QFRET primary screen | P78536 | recombinant ADAM17, EDANS/DABCYL FRET peptide cleavage | inhibition, % at 6.95 µM | 370,000 compounds, 0.83% hits | AID 720648;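 active means inhibition above the mean of compounds lying between control limits plus 3 SD, set per campaign, cut at about 8.5% in these data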;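 further: 0% = DMSO-only wells as the low control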
# Target sequence (P78536 215-824 limits assumed): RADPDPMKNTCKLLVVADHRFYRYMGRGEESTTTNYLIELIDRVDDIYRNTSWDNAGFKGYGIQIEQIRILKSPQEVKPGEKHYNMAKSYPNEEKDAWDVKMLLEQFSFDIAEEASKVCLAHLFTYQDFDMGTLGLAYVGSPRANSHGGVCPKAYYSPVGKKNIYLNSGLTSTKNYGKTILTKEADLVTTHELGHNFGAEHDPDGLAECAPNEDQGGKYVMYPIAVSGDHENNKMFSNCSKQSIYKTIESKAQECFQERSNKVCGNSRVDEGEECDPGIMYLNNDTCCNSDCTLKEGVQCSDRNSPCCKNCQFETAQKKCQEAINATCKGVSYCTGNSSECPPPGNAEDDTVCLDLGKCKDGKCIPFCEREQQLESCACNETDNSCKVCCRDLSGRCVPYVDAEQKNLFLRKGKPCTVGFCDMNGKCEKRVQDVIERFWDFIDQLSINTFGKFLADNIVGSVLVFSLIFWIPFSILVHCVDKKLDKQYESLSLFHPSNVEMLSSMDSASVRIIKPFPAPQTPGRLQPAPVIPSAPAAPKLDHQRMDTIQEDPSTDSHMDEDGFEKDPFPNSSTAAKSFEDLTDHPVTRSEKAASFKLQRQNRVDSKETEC
# AHR act confirm: confirmation of human aryl hydrocarbon receptor activators; AID 2845; 2,300 compounds, 87% hits; activation, % at 9 µM; shares compounds with AHR act; human cells, AHR-responsive luciferase reporter, luminescence; in the data active means activation above about 49%;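 further: HepG2 hepatoma cells carrying a DRE-driven firefly luciferase reporter; 0% = vehicle wells and 100% = reference agonist wells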
# PXR counter: PXR activation, counter-screen for AHR activators; shares compounds with AHR act; AID 434939; 2,300 compounds, 88% hits; cell-based PXR reporter, luciferase luminescence; activation, % at 11.6 µM; in the data active means activation above about 11%;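 further: human hepatoma DPX-2 cells expressing full-length human PXR; 0% = DMSO and 100% = reference agonist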
# * = called active by the depositor; · = no result shown.
SMILES,NR3A LBD binder,ADAM10 inh,proKLK7 act,rCAG binder,AHR act,ADAM17 inh,AHR act confirm,PXR counter
c1ccc(-c2ccc(-c3csnn3)cc2)cc1,-42,-5,-1,3,86*,-1,96*,17*
CCc1nc(NCCCn2ccnc2)c2oc3ccccc3c2n1,0,-4,-1,0,109*,-3,114*,41*
CCOC(=O)c1nn(-c2ccc(F)cc2)cc1O,1,-9,-4,1,-1,0,·,·
O=C(Cn1nnc(-c2ccc(N3CCOCC3)cc2)n1)c1ccc(F)cc1,·,-4,0,9,·,-1,·,·
CCCCCCCCN1C(=O)[C@@H](CC(=O)N2CCN(C(=O)C3CC3)CC2)C[C@@]2(C(=O)OC)C1=C[C@H](C(C)(C)C)O[C@@H]2C,·,2,0,7,·,0,·,·
OC(c1ccccc1)(c1ccccc1)C1CCN(CCCNc2cccc(OC(F)(F)F)c2)CC1,·,1,0,2,·,4,·,·
COCc1cc(=O)[nH]c(Nc2nc3ccccc3o2)n1,-5,2,0,2,130*,-5,74*,19*
CC(C)c1ccc(OCCCN2CCC(C(O)(c3ccccc3)c3ccccc3)CC2)cc1,·,12,1,1,·,3,·,·
C#CCCCN([C@H](C(=O)OC)C(C)C)S(=O)(=O)c1ccccc1Br,·,5,1,0,·,8,·,·
O=C1CCc2cc(S(=O)(=O)Nc3ccccc3F)cc3c2N1CCC3,1,-14,1,-7,-3,-3,·,·
Cc1nc(N)sc1-c1csc(Nc2ccccc2)n1,-6,-47,-2,20,81*,-9,147*,20*
CC(C)[C@H](NC(=O)[C@@H]1Cc2ccccc2CN1C(=O)OC(C)(C)C)C(=O)NCc1ccco1,-2,-1,0,-6,0,-1,·,·
Nc1ccc(Br)c2c1C(=O)c1ccccc1C2=O,-3,·,·,·,95*,·,58*,16*
CCNC(=O)/C(C#N)=C/c1c(N2CCN(c3ccccc3)CC2)nc2c(C)cccn2c1=O,0,-84,2,-1,80*,-28,69*,19*
Cc1coc2cc3oc(=O)c(Cc4ccccc4)c(C)c3cc12,-8,-120,-6,5,26,-33,·,·
CS(=O)(=O)N1c2ccccc2C[C@H]1Cc1cc2ccccc2o1,·,-5,·,·,·,-1,·,·
CC(C)(C)NC(=S)N/N=C/c1c(Cl)cccc1Cl,-1,-7,-1,4,103*,0,5,131*
N#CC(C#N)=C1C=CC=CN1/C(=C\c1ccco1)C(=O)c1ccc(Br)cc1,-1,-15,4,7,189*,-5,180*,61*
C/C(=N\NC(=O)c1cccc([N+](=O)[O-])c1)c1cccs1,0,5,0,4,81*,0,79*,31*
Cc1nc(NCCCN2CCOCC2)c2cnn(-c3ccccc3)c2n1,2,-4,0,0,·,-1,·,·
COc1ccc(-c2[nH]ncc2/C=N\NS(=O)(=O)c2ccccc2)cc1OC,-1,4,0,2,92*,-6,33,24*
O=C(Nc1ccccc1)C1=C[C@@H](c2ccccc2)C[C@@H](OCc2ccc(CO)cc2)O1,-4,6,0,-3,11,2,·,·
Cc1ccc(NC(=O)[C@@H]2O[C@H](CO)[C@H](O)[C@H](O)[C@H]2O)cc1C(F)(F)F,·,-3,0,1,·,-2,·,·
Cc1nc(-c2cccnc2)sc1C(=O)Nc1ccc(Cl)cc1,-4,2,0,-4,124*,-2,112*,13*
CON/C=C(\C=Nc1ccc(F)cc1)c1ncc(C(F)(F)F)cc1Cl,3,-2,0,-1,89*,1,94*,23*
SMILES,NR3A LBD binder,ADAM10 inh,proKLK7 act,rCAG binder,AHR act,ADAM17 inh,AHR act confirm,PXR counter
O=S(=O)(Cc1ccccc1)N1CCc2ccccc2C1,10,4,0,0,15,3,·,·
C=CCN1CC(COc2ccc(OC)cc2)OCCS1(=O)=O (stereo not given),·,3,-1,1,·,-2,·,·
Clc1ccccc1-c1nc(-c2cccnc2)no1,3,-2,-1,-9,105*,2,123*,14*
CCCCn1nnnc1C1(C)CCC(=O)N1Cc1ccc(C)cc1 (stereo not given),·,-15,0,-2,·,-6,·,·
Cc1ccc(NC(=O)CSc2nnc(-c3cc(-c4ccc(Cl)cc4)n[nH]3)n2N)cc1,·,0,0,6,·,4,·,·
CCCCNC(=S)Nc1cccc2cnccc12,1,-11,0,-1,89*,-4,61*,13*
CC12CCC(=O)N1C(C(=O)Nc1nc3c(F)cc(F)cc3s1)CS2 (stereo not given),1,-8,1,9,97*,-5,79*,151*
COCc1cc(=O)n2[nH]c(-c3cccc(Br)c3)cc2n1,-5,-25,1,5,120*,-15,115*,13*
O=c1c(-c2ccc(Cl)cc2)cnc2n1CCS2,0,-3,0,-6,116*,-9,131*,53*
O=C(c1cccc(C(F)(F)F)c1)N(c1ccccn1)C1CCCCC1,-2,2,1,-10,-1,1,·,·
Brc1ccc(Nc2nc3ccccc3n3nnnc23)cc1,·,·,·,·,94*,·,108*,75*
CC(C)(C)S(=O)(=O)N1C[C@@H]2CC(=O)C(CCO)=C2[C@H]1CCO,·,-2,1,0,·,-7,·,·
Cc1nc(/N=C\N(C)C)sc1C(=O)Nc1ccccc1,-2,0,0,-1,108*,0,130*,11*
Cc1cc(C)n(CC(O)Cn2c3ccccc3c3ccccc32)c(=O)n1 (stereo not given),-1,2,0,0,0,-4,·,·
O=C(Nc1ccccc1)c1cc([N+](=O)[O-])ccc1Cl,3,2,0,2,88*,-3,95*,14*
CN(C)C(/C=C/Nc1ccc(C#N)cc1)=C(C#N)C#N,·,-1,0,-2,109*,2,102*,25*
COC(=O)CCC(=O)N1C2=NC3=C(C(=O)N(Cc4ccc5c(c4)OCO5)C3=O)C3N(C)c4ccccc4[C@]23C[C@H]1CO (stereo not given in full),·,5,1,14,·,5,·,·
CCCc1c(C(=O)Nc2ccc(F)cc2F)cnn1-c1ccccc1,-1,1,0,-3,83*,-1,91*,71*
Cc1ccc(-n2c(C)nnc2SCC(=O)N(C)c2c(N)n(Cc3ccccc3)c(=O)[nH]c2=O)cc1,0,-8,0,1,-1,-9,·,·
O=C1C=CC(=O)N1N(c1ccccc1)c1ccccc1,1,2,0,1,13,-3,·,·
